This is an account of results in PubChem BioAssay (Tox21).

Where “and” joins values, the source holds several entries; their conditions need not be identical. Equal entries are not always repeated. Inconclusive results are not listed. The source holds several records for some structures; these can differ, active in one and inactive in another. Calls of active or inactive are those of the source. Unless noted, calls follow the shape of the dose curve; as a rule, active = well fitted curve in the direction sought with a large enough effect in the repeat runs; inconclusive = weak or mixed curves; inactive = no such curve, though single readings can be large; an effect the other way counts as inactive or inconclusive.

Assay [1] can be described thus: qHTS assay to test for compound auto fluorescence at 535 nm (green) in HEK293 cells (AID 720680).
Assay [2] can be described thus: qHTS assay to test for compound auto fluorescence at 460 nm (blue) in HEK293 cell free culture (AID 720681). Summed up:
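Blue fluorescence (Ex 405/Em 460 nm, triamterene-equivalent) was read immediately after pin transfer of compound or DMSO into medium (DMEM, 10% FBS) without cells.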

Assay [3] can be described thus: qHTS assay to test for compound auto fluorescence at 535 nm (green) in HEK293 cell free culture (AID 720682). Summed up:
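Read-out: 485/535 nm fluorescence intensity, calibrated against fluorescein. Medium only (DMEM + 10% FBS, no cells); test compound or DMSO vehicle added by pintool before plate reading.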

Assay [4] is described as follows: qHTS assay to test for compound auto fluorescence at 590 nm (red) in HEK293 cell free culture (AID 720683). Summed up: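 Red-channel autofluorescence of compounds in culture medium (DMEM, 10% FBS), no cells, measured at 540/590 nm. Rose Bengal sodium is the reference fluorophore for equivalence.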
Assay [5] can be described thus: qHTS assay to test for compound auto fluorescence at 590 nm (red) in HepG2 cell free culture (AID 720684). An outline of the steps: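 Plate contents were MEM with 10% FBS plus test compound or DMSO, no cells. Fluorescence was recorded with 540 nm excitation and 590 nm emission.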
A short description of assay [6]: qHTS assay to test for compound auto fluorescence at 460 nm (blue) in HepG2 cell free culture (AID 720685). An outline of the steps: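 Compound (23 nL) or DMSO pinned into cell-free MEM with 10% FBS; blue fluorescence read at 405/460 nm excitation/emission, expressed as auto-fluorescence equivalency to triamterene.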
A short description of assay [7]: qHTS assay to test for compound auto fluorescence at 535 nm (green) in HepG2 cell free culture (AID 720686).
Assay [8] can be described thus: qHTS assay to test for compound auto fluorescence at 460 nm (blue) in HepG2 cells (AID 720687). Summed up:
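Blue-channel autofluorescence (Ex/Em 405/460 nm, triamterene-equivalent) was measured after 1 hr compound exposure at 37 C, 5% CO2. Cells were HepG2, plated overnight at 37 C in MEM plus 10% FBS.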

Assay [9] deals with Glucocorticoid receptor (Homo sapiens) (UniProt P04150). Description: qHTS assay to identify small molecule agonists of the glucocorticoid receptor (GR) signaling pathway (AID 720691; active = well fitted activation curve with a large enough effect in the signal ratio in the repeat runs, not every such curve was filed as active; the % refers to the signal ratio). Summed up: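 GR-bla HeLa cells carrying a GRE-driven beta-lactamase reporter, exposed to compounds for 18 h at 37 C. Reporter activation read as fluorescence after 2 h with LiveBLAzer B/G FRET substrate at room temperature.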

The target is the same in assay [10]. Description: qHTS assay to identify small molecule antagonists of the glucocorticoid receptor (GR) signaling pathway (AID 720692; active = well fitted inhibition curve with a large enough effect in the signal ratio in the repeat runs, not every such curve was filed as active; the % refers to the signal ratio). An outline of the steps:
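GR-bla HeLa cells carrying a GRE-driven beta-lactamase reporter received compound after 4 h plating, then dexamethasone (5 nM final). After 18 h at 37C, the FRET substrate was loaded for 2 h at room temperature and fluorescence read.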

The nature of assay [11]: qHTS assay to identify small molecule antagonists of the glucocorticoid receptor (GR) signaling pathway - cell viability counter screen (AID 720693). Also: nearly all actives have a fitted effect of over 55% in size.
Assay [12] in a line: qHTS assay for identifying genotoxic compounds that show differential cytotoxicity against isogenic chicken DT40 cell lines with known DNA damage response pathways - wild type cell line (AID 743012). Also: nearly all actives have a fitted effect of over 60% in size. Also: potency is read from the fitted curve at half-maximal effect. An outline of the steps:
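Wild-type DT40 cells (300/well) exposed to compounds for 40 hours at 37 C/5% CO2. Viability read by CellTiter-Glo luminescence after 30 min at room temperature.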

The nature of assay [13]: qHTS assay for identifying genotoxic compounds that show differential cytotoxicity against isogenic chicken DT40 cell lines with known DNA damage response pathways - Rev3 mutant cell line (AID 743014). Also: nearly all actives have a fitted effect of over 55% in size. Also: potency is read from the fitted curve at half-maximal effect.
A short description of assay [14]: qHTS assay for identifying genotoxic compounds that show differential cytotoxicity against isogenic chicken DT40 cell lines with known DNA damage response pathways - Rad54/Ku70 mutant cell line (AID 743015). Also: nearly all actives have a fitted effect of over 60% in size. Also: potency is read from the fitted curve at half-maximal effect.
Assay [15] in a line: qHTS assay to identify small molecule antagonists of the androgen receptor (AR) signaling pathway - cell viability counter screen (AID 743033; also: nearly all actives have a fitted effect of over 45% in size; also: potency is read from the fitted curve at half-maximal effect).
Assay [16] in a line: qHTS assay to identify small molecule antagonists of the androgen receptor (AR) signaling pathway using the MDA cell line - cell viability counter screen (AID 743041; also: nearly all actives have a fitted effect of over 45% in size; also: potency is read from the fitted curve at half-maximal effect). Summed up:
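R1881-driven MDA-kb2 AR-luc cells, 3,000/well, were dosed with library compounds for 16 h; cell health came from CellTiter-Fluor fluorescence in the reporter wells.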

The target in assay [17] is Androgen receptor (Homo sapiens) (UniProt P10275). As to the kind of experiment: qHTS assay to identify small molecule antagonists of the androgen receptor (AR) signaling pathway (AID 743035; active = well fitted inhibition curve with a large enough effect in the signal ratio in the repeat runs, not every such curve was filed as active; the % refers to the signal ratio). Summed up:
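HEK293 cells stably carrying UAS-beta-lactamase reporter, 2,000/well, given compounds plus R1881 agonist and incubated 16 h at 37C. LiveBLAzer B/G FRET substrate then added for 2 h at room temperature before fluorescence reading.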

Assay [18] has the same target. Description: qHTS assay to identify small molecule agonists of the androgen receptor (AR) signaling pathway (AID 743036; active = well fitted activation curve with a large enough effect in the signal ratio in the repeat runs, with a control signal flat, not every such curve was filed as active; the % refers to the signal ratio). Summed up:
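HEK293 cells stably carrying a UAS-driven beta-lactamase reporter (GeneBLAzer AR-UAS-bla-GripTite) were plated at 2,000 cells/well, rested 4 h at 37C, then exposed to compounds in DMSO for 16 h. LiveBLAzer B/G FRET substrate was added for 2 h at room temperature; fluorescence read.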

Assay [19] has the same target. Description: qHTS assay to identify small molecule agonists of the androgen receptor (AR) signaling pathway using the MDA cell line (AID 743040; also: nearly all actives have a fitted effect of over 20% in size). An outline of the steps: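 After a 5 h incubation at 37C and 0% CO2, MDA-kb2 reporter cells were dosed with compounds in DMSO and kept 16 h under the same conditions. Luciferase activity was then read as luminescence with ONE-Glo.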

Assay [20] has the same target. Description: qHTS assay to identify small molecule antagonists of the androgen receptor (AR) signaling pathway using the MDA cell line (AID 743042; also: nearly all actives have a fitted effect of over 55% in size). An outline of the steps: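 Antagonist mode: compounds plus R1881 agonist added to MDA-kb2 AR-luc cells, incubated 16 h at 37C. Luciferase reporter luminescence quantified, with multiplexed CellTiter-Fluor readout for cell viability.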

Chain of Androgen receptor (Homo sapiens) (P10275 whole entry, looked up): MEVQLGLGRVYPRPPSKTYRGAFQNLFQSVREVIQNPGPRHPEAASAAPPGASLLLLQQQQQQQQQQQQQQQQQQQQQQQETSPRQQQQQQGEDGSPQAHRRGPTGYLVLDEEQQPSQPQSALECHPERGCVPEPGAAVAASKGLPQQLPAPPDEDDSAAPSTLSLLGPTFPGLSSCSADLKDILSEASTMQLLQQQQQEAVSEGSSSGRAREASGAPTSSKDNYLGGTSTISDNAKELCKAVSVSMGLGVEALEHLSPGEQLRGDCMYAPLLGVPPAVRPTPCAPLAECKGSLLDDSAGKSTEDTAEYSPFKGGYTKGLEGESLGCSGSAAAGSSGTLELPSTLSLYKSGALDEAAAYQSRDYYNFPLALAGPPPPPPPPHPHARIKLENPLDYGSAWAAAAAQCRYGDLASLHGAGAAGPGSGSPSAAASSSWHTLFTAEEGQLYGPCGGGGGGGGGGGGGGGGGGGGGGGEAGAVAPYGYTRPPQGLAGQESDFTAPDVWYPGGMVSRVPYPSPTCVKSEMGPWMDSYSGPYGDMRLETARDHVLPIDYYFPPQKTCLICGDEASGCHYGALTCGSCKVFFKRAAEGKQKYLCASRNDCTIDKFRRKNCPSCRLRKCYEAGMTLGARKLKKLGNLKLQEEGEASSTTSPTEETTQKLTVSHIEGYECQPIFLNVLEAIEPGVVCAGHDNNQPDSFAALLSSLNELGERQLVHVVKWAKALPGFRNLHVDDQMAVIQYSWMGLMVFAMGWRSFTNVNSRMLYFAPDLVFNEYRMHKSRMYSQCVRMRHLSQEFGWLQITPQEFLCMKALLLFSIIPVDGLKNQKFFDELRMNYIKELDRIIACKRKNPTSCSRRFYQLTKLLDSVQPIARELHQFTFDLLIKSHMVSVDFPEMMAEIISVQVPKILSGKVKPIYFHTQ
Chain of Glucocorticoid receptor (Homo sapiens) (P04150 whole entry, looked up): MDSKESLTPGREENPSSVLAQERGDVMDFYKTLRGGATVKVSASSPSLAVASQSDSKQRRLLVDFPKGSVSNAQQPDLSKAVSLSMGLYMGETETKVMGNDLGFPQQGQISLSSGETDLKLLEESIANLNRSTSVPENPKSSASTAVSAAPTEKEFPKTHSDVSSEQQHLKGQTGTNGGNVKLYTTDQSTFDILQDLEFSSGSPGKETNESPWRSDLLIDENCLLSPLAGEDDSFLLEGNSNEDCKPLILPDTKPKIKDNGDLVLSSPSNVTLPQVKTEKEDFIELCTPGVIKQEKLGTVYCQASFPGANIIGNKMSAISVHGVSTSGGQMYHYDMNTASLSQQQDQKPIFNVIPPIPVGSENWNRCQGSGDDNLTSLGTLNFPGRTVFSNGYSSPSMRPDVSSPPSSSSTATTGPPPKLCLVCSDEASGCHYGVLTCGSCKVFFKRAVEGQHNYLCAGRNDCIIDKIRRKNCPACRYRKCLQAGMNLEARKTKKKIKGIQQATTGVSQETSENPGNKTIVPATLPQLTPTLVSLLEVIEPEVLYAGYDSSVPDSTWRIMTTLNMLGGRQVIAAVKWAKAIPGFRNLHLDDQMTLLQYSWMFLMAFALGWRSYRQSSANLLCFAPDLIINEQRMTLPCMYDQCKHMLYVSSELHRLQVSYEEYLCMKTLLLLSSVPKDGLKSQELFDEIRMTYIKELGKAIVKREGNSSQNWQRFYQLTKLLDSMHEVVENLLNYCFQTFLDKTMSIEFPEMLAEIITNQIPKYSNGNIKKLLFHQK

`C[C@H](NC(CCc1ccccc1)C(=O)O)C(=O)N1CCC[C@H]1C(=O)O` (some centres undefined): the compound was classed as inactive in [1], in assay [2], in assay [3], in assay [4], in [5] and in assay [6]. Besides, the compound was called inactive in assay [7], in assay [8] and in assay [11]. The Potency result in assay [9], in assay [10], in [12], in [13], in assay [14] and in [15] was “inactive” throughout. Also, the Potency entry in [16] was “inactive”.

Take `CCOC(=O)CCC(C)=O`: the call in assay [1], in [2], in assay [3], in [4], in assay [5] and in assay [6] was inactive. Moreover, the compound was called inactive in assay [7], in [8] and in [11]. Further, the Potency entry in [9], in assay [10], in [12], in [13], in [14] and in assay [15] was “inactive” throughout. Further, the Potency entry in [16] is “inactive”.

Take `CCn1nc(C(=O)O)c(=O)c2cc3c(cc21)OCO3`: the call in [1], in assay [2], in assay [3], in assay [4], in assay [5] and in [6] was inactive. The compound was classed as inactive in assay [7], in assay [8], in assay [11], in assay [17] and in [18]. In addition, the Potency entry in [9], in assay [10], in assay [12], in [13], in assay [14] and in assay [19] was “inactive” in each case. Moreover, the Potency result in assay [16] and in assay [20] was “inactive” throughout.

As to `Cn1cc(S(C)=O)c(=O)c2ccc(F)cc21` (centres undefined), the compound was called inactive in [1], in [2], in assay [3], in [4], in [5] and in assay [6]. Further, the compound was classed as inactive in assay [7], in assay [8] and in assay [11]. The Potency result in [9], in [10], in assay [12], in assay [13], in [14] and in assay [15] was “inactive” each time. Further, the Potency entry in assay [16] is “inactive”.

With `CCCCC(CC)COC(=O)c1ccccc1O` (centres undefined), the result in assay [1], in assay [2], in assay [3], in assay [4], in [5] and in [6] was inactive. Further, the call in assay [7], in assay [8] and in [11] was inactive. In addition, the Potency result in [9], in assay [10], in [12], in [13], in [14] and in assay [15] was “inactive” in each case. Besides, in [16], the Potency entry is “inactive”.

Turning to `COC(=O)c1c(Cl)c(Cl)c(C(=O)OC)c(Cl)c1Cl`, the compound was classed as inactive in [1], in assay [2], in assay [3], in [4], in assay [5] and in assay [6]. Further, the call in assay [7], in assay [8] and in [11] was inactive. Moreover, the Potency result in [9], in assay [10], in [13], in [14], in assay [15] and in [16] was “inactive” each time. The Potency result in assay [12] was “inactive and 48.6 µM (active)”.

As for `CN(C)CCCN1c2ccccc2CCc2ccc(Cl)cc21`, the result in [1], in assay [2], in assay [3], in [4], in assay [5] and in assay [6] was inactive. Moreover, the compound was called inactive in assay [7], in assay [8] and in assay [11]. Also, the Potency entry in [9] was “inactive”. Also, the Potency in assay [12] is 7.5 µM (active) and 6.11 µM (active); in assay [13] it was 7.5 µM (active) and 6.86 µM (active); in assay [14] it was 9.44 µM (active) and 7.7 µM (active); in [15], 24.5 µM (active); in [16] it was 48.6 µM (active).

`c1cnc(N2CCN(Cc3ccc4c(c3)OCO4)CC2)nc1`: the call in assay [1], in assay [2], in assay [3], in [4], in assay [5] and in [6] was inactive. Further, the outcome in assay [7], in assay [8] and in assay [11] was inactive. Also, the Potency entry in [9], in assay [10], in assay [12], in assay [13], in [15] and in assay [16] was “inactive” throughout.
